Experimental findings from PubChem BioAssay (Tox21) are described below.

Several values for one entry are separate records, joined by “and”; a condition that tells them apart may be missing. Equal values may be shown once. Results filed as inconclusive are left out. Some structures have more than one record in an assay (separate samples or runs), and their calls can disagree. Activity calls are given as the source filed them. Unless noted, calls come from the whole dose curve.

Experiment [1] is described as follows: Nuclear factor erythroid 2-related factor 2/antioxidant responsive element (Nrf2/ARE) small molecule agonists: qHTS cell viability counter screen in human keratinocytes (AID 1919968; active = well fitted curve in the direction sought with a large enough effect in the repeat runs; an effect the other way counts as inactive or inconclusive; note: nearly all actives have a fitted effect of over 55% in size; note: potency is the fitted concentration of half-maximal effect). The essentials: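 Viability counter-screen: KeratinoSens reporter cells, DMSO-delivered compounds, 23 h at 37 C, CellTiter-Fluor fluorescence.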
For orientation: In qHTS, concentration-response curves come from the screen itself.

The nature of experiment [2]: Nuclear factor erythroid 2-related factor 2/antioxidant responsive element (Nrf2/ARE) small molecule agonists: luciferase reporter gene qHTS assay in human keratinocytes (AID 1919969; note: nearly all actives have a fitted effect of over 35% in size; note: potency is the fitted concentration of half-maximal effect). (In general: A reporter such as luciferase makes a cellular process visible.)
The target in experiment [3] is Gonadotropin-releasing hormone receptor (Homo sapiens) (UniProt P30968). In words: Human gonadotropin-releasing hormone receptor (GnRHR) small molecule agonists, calcium flux assay in GnRHR-HEK293 cells (AID 1920063). Note: nearly all actives have a fitted effect of over 35% in size. The method in brief: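 Tox21-format agonist screen using human GnRHR-expressing HEK293 cells and a fluorescent calcium dye; kinetic 3-min fluorescence reading after compound addition, 15-point concentration series run in triplicate.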
Gonadotropin-releasing hormone receptor (Homo sapiens), sequence (P30968 whole entry, looked up): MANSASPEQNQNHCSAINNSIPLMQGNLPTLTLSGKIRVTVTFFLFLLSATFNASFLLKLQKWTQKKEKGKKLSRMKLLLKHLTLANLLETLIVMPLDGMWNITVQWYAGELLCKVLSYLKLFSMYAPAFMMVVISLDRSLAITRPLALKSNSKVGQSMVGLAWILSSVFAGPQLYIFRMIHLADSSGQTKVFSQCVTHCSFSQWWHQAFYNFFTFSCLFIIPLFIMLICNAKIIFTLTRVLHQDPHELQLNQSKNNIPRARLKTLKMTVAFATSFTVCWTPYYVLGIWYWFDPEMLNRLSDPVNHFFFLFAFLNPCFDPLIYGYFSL

Experiment [4] concerns the target KiSS-1 receptor (Homo sapiens) (UniProt Q969F8). In words: Human kisspeptin (KISS1R) small molecule agonists, calcium flux assay in KISS1R-HEK293 cells (AID 1920064; active = well fitted curve in the direction sought with a large enough effect in the repeat runs; an effect the other way counts as inactive or inconclusive). The essentials: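 Intracellular calcium mobilization in KISS1R-HEK293 cells was recorded by fluorescence (Ex/Em 480/540) for 3 min following compound addition to cells pre-loaded 1 h with calcium dye.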

The nature of experiment [5]: G protein-coupled receptor (GPCR) small molecule agonists, calcium flux assay: HEK293 wild type cell line counter screen (AID 1920065). The essentials:
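In this agonist-mode screen, ATP is the positive control and DMSO the vehicle. Cells grow 18 h before a 1 h dye incubation at 37 C; signal is taken at Ex/Em 480/540 over 3 min.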
(In general: Calcium assays in cells follow changes in intracellular calcium, usually with a dye or a luminescent sensor.)

Experiment [6] in a line: p53 small molecule agonists, cell-based qHTS assay with human liver microsomes (AID 1963577).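 Note: p53 response element beta-lactamase reporter cells with liver microsomes plus NADPH.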 The method in brief:
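16 h, 37 C exposure of p53RE-bla cells to compounds with human liver microsomes and NADPH (0.5 mg/mL final each); detection via LiveBLAzer mixture, 2 h dark at room temperature.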

Experiment [7] in a line: p53 small molecule agonists, cell-based qHTS assay with rat liver microsomes (AID 1963578). The essentials: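 With rat liver microsomes and NADPH present (0.5 mg/mL final each), p53RE-bla cells are treated with compound for 16 h at 37 C. LiveBLAzer detection mixture is then applied for 2 h at room temperature in the dark.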
The nature of experiment [8]: p53 small molecule agonists, cell-based qHTS assay with human liver microsomes: qHTS cell viability counter screen (AID 1963579). Note: nearly all actives have a fitted effect of over 45% in size. Note: potency is the fitted concentration of half-maximal effect. The essentials: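 In this multiplexed counter screen, the reporter plates were subsequently treated with CellTiter-Glo so that cell viability, reflected by luminescence, could be recorded for p53RE-bla cells dosed 16 h with compounds under microsomal activation (HLM and NADPH).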

A short description of experiment [9]: p53 small molecule agonists, cell-based qHTS assay with rat liver microsomes: qHTS cell viability counter screen (AID 1963580). Note: nearly all actives have a fitted effect of over 45% in size. Note: potency is the fitted concentration of half-maximal effect. The essentials: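 p53RE-bla HCT-116 cells were exposed 16 h at 37 C to compounds with rat liver microsomes (0.5 mg/mL) and NADPH (0.5 mg/mL). Viability was measured in the same wells as ATP content by CellTiter-Glo luminescence.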
A short description of experiment [10]: p53 small molecule agonists, cell-based qHTS assay: qHTS cell viability counter screen (AID 1963581). Note: nearly all actives have a fitted effect of over 45% in size. The method in brief:
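Compounds are pinned onto HCT-116 p53RE-bla cells and left 16 h at 37 C. Following the reporter FRET read, ATP is quantified by CellTiter-Glo luminescence after 30 min at room temperature.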

A short description of experiment [11]: p53 small molecule agonists, cell-based qHTS assay (AID 1963582; active = well fitted activation curve with a large enough effect in the signal ratio in the repeat runs, not every such curve was filed as active; the % refers to the signal ratio; note: potency is the fitted concentration of half-maximal effect). The method in brief:
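Agonist activity was scored from beta-lactamase FRET fluorescence in p53RE-bla cells treated 16 h at 37 C with compounds in DMSO, substrate incubation being 2 h at room temperature.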

The target in experiment [12] is 5-hydroxytryptamine receptor 2A (Homo sapiens) (UniProt P28223). Briefly: 5-hydroxytryptamine receptor 2A (HTR2A) small molecule antagonists, cell-based qHTS assay (AID 1963586). Note: nearly all actives have a fitted effect of over 45% in size. Note: potency is the fitted concentration of half-maximal effect. The method in brief: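 Antagonist-mode intracellular calcium assay: DOI (4 nM) added after 5 min compound pre-incubation at room temperature to dye-loaded HTR2A-CHO cells. Fluorescence followed for 3 min, sampled every second.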
5-hydroxytryptamine receptor 2A (Homo sapiens), sequence (P28223 whole entry, looked up): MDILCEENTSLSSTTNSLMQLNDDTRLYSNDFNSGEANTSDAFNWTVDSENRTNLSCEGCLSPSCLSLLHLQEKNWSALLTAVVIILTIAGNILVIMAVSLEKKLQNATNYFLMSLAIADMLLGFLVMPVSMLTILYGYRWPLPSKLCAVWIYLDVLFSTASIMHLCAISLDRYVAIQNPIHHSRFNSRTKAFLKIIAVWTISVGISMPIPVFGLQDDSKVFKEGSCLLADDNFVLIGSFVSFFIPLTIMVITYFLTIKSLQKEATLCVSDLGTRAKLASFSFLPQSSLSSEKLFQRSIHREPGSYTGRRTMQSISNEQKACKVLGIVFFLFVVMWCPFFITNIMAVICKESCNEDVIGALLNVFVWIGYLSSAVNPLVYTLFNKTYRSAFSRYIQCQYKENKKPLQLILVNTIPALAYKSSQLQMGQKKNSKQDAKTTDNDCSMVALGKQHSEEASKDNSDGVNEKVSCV

Experiment [13] shares this target. In words: 5-hydroxytryptamine receptor 2A (HTR2A) small molecule agonists, cell-based qHTS assay (AID 1963587). Note: nearly all actives have a fitted effect of over 30% in size. Note: potency is the fitted concentration of half-maximal effect. The essentials:
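CHO cells stably expressing human HTR2A, plated 18 h, loaded with calcium dye 1 h at 37 C. Agonist mode: compounds added and intracellular calcium fluorescence recorded kinetically for 2 min at 1 sec intervals.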

Experiment [14] addresses Muscarinic acetylcholine receptor M1 (Homo sapiens) (UniProt P11229). Briefly: Cholinergic receptor muscarinic 1 (CHRM1) small molecule antagonists, cell-based qHTS assay (AID 1963588). Note: nearly all actives have a fitted effect of over 40% in size. The essentials: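 CHRM1-CHO calcium-flux assay, antagonist mode. Cells were seeded 18 h, dye-loaded 1 h at 37 C and given compound for 5 min at RT, then acetylcholine was added at 50nM. FDSS fluorescence was read 3 min; 15 concentrations, three runs.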

Experiment [15] shares this target. In words: Cholinergic receptor muscarinic 1 (CHRM1) small molecule agonists, cell-based qHTS assay (AID 1963589). Note: nearly all actives have a fitted effect of over 35% in size. The method in brief: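 Stable CHRM1-CHO cells (human receptor) were incubated 18 h, dye-loaded for 1 h at 37 C and exposed to test compounds for agonist activity, with calcium-dependent fluorescence followed kinetically.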
Experiment [16] is described as follows: cAMP Responsive Elements (CRE) small molecule antagonists, cell-based qHTS assay (AID 1963591; active = well fitted inhibition curve with a large enough effect in the signal ratio in the repeat runs, not every such curve was filed as active; the % refers to the signal ratio). The method in brief:
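qHTS in CRE-bla HEK 293T cells: compound in DMSO, then 0.25 uM NKH477 (final), 3 h at 37 °C/5% CO2; beta-lactamase FRET read-out after 2 h substrate incubation.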

Experiment [17] concerns the target Beta-2 adrenergic receptor (Homo sapiens) (UniProt P07550). Briefly: Adrenergic beta2 receptor (ADRB2) small molecule antagonists, cell-based qHTS assay (AID 1963592). Note: series mostly up to about 92 µM; nearly all actives have a fitted effect of over 50% in size. The method in brief: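 Cells (CHO, stable ADRB2 overexpression) incubated 18-20hr at 37C; compounds added from DMSO; agonist mix (1nM isoproterenol, 100uM IBMX, 25uM Ro-20-1724) added; 0.5hr RT; d2-cAMP and anti-cAMP-cryptate added; 1hr RT; 665/615 nm read.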

Experiment [18] has the same target. Briefly: Adrenergic beta2 receptor (ADRB2) small molecule agonists, cell-based qHTS assay (AID 1963593).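 Note: CHO cells stably overexpressing human ADRB2.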 The method in brief: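 CHO cells stably over-expressing ADRB2 were plated overnight at 37C, then dosed with compounds plus a stimulation mix containing 100uM IBMX and 25uM Ro-20-1724 for 0.5hr at room temperature. cAMP was measured by HTRF competition, 1hr.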

Experiment [19] deals with D(2) dopamine receptor (Homo sapiens) (UniProt P14416). Briefly: Dopamine D2 receptor (DRD2) small molecule agonists, cell-based qHTS assay (AID 1963594). Note: nearly all actives have a fitted effect of over 35% in size. The method in brief: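 HEK293 cells stably expressing human DRD2, pre-treated with PDE inhibitor Ro20-1724 (0.1 mM final) and compound 10 min at room temperature, then stimulated with NKH477 (200nM […]) for 30 min. cAMP read by HTRF (665/620 nm).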
D(2) dopamine receptor (Homo sapiens), sequence (P14416 whole entry, looked up): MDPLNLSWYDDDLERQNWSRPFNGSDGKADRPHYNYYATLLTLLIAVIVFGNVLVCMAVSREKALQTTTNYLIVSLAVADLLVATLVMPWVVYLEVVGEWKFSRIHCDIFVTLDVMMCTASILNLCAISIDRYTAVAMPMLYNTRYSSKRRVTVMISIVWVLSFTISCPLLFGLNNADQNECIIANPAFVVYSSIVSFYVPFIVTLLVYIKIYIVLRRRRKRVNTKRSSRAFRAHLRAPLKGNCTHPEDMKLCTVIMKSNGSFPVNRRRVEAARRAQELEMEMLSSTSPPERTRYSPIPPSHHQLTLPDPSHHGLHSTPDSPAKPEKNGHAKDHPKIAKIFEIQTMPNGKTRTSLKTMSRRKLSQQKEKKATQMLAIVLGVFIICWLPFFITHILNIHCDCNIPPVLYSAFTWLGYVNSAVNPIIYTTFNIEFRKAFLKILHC

Experiment [20] shares this target. In words: Dopamine D2 receptor (DRD2) small molecule antagonists, cell-based qHTS assay (AID 1963595; active = well fitted inhibition curve with a large enough effect in the signal ratio in the repeat runs, with a control signal flat; the % refers to the signal ratio; note: potency is the fitted concentration of half-maximal effect). The essentials:
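In this cell-based antagonist screen, compounds act for 10 min at room temperature before a 30 min challenge with 12 nM quinpirole and 200 nM NKH477. cAMP is quantified by HTRF competition in DRD2-HEK293 cells containing 0.1 mM Ro20-1724.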

Beta-2 adrenergic receptor (Homo sapiens), sequence (P07550 whole entry, looked up): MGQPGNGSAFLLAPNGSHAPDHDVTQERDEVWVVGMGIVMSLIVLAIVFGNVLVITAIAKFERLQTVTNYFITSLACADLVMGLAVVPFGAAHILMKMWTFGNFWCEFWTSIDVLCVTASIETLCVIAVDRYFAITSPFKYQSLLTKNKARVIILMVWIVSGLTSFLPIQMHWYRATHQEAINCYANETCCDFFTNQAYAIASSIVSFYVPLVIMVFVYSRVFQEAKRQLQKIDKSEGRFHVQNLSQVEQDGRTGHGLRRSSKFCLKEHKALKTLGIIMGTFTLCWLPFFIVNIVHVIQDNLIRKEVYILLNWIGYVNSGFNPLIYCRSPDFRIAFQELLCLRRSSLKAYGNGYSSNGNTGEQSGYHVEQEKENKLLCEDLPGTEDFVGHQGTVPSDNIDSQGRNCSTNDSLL
Muscarinic acetylcholine receptor M1 (Homo sapiens), sequence (P11229 whole entry, looked up): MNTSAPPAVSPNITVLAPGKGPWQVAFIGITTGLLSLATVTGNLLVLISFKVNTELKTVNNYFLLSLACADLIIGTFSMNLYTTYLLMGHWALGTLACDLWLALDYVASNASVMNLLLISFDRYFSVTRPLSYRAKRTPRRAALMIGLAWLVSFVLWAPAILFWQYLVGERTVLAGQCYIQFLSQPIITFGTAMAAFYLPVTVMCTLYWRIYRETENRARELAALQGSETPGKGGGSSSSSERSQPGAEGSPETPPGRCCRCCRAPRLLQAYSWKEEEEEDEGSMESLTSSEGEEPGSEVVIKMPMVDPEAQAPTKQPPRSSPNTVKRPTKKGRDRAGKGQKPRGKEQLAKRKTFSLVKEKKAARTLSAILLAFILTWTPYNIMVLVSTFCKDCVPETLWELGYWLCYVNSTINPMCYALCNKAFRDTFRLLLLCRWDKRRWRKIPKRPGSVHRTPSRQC
KiSS-1 receptor (Homo sapiens), sequence (Q969F8 whole entry, looked up): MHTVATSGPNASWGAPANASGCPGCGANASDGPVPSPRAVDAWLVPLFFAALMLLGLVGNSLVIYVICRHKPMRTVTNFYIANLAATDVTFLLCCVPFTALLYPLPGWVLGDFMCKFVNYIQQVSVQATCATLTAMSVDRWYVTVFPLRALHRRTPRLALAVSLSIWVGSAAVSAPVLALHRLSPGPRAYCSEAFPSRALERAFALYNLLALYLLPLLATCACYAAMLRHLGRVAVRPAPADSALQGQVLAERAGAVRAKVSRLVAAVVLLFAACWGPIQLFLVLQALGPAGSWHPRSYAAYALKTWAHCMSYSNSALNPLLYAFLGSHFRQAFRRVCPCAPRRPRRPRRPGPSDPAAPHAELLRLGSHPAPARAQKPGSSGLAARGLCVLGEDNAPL

`CC(C)(C)c1nnc(NS(=O)(=O)c2ccc(N)cc2)s1`: the Potency entry in [1], in [2], in [3], in experiment [4], in experiment [5] and in experiment [6] was “inactive” throughout. Also, the Potency entry in [7], in [8], in [9], in [10], in experiment [11] and in [13] was “inactive” throughout. For the same compound, the Potency result in experiment [14], in experiment [15], in experiment [16], in experiment [17], in experiment [18] and in experiment [19] was “inactive” each time. Moreover, the Potency in experiment [12] is 7.29 µM (active).
For the compound `CC(C)(CO)[C@@H](O)C(=O)NCCC(=O)O`, the Potency entry in experiment [1], in [2], in experiment [3], in [4], in experiment [5] and in experiment [6] was “inactive” throughout. Further, the Potency result in [7], in [8], in experiment [9], in experiment [10], in experiment [11] and in experiment [12] was “inactive” each time. Also, the Potency entry in experiment [13], in experiment [14], in experiment [16], in [17], in experiment [18] and in experiment [19] was “inactive” each time.
Regarding `O=C(/C=C/c1ccccc1)OCc1ccccc1`, the Potency result in [1], in experiment [2], in experiment [3], in experiment [4], in [5] and in experiment [6] was “inactive” in each case. Further, the Potency entry in experiment [7], in experiment [8], in [9], in experiment [10], in [11] and in [12] was “inactive” each time. The Potency entry in experiment [13], in [14], in experiment [15], in experiment [16], in experiment [17] and in [19] was “inactive” in each case. In addition, in experiment [20], the Potency entry was “inactive”.
For `C=C1C[C@H]2[C@@H]3C=C(C)C4=CC(=O)CC[C@]4(C)[C@H]3CC[C@]2(C)[C@@]1(OC(C)=O)C(C)=O`, the Potency result in experiment [1], in experiment [2], in [3], in experiment [4], in [5] and in experiment [6] was “inactive” each time. Also, the Potency entry in experiment [7], in experiment [8], in experiment [9], in experiment [10], in experiment [11] and in [12] was “inactive” each time. Moreover, the Potency entry in experiment [13], in [14], in experiment [15] and in [20] was “inactive” throughout.
As to `O=Nc1ccc(Nc2ccccc2)cc1`, the Potency in [1] is 27.4 µM (active); in experiment [2] it was 9.74 µM (active) and 24.3 µM (active); in experiment [8], “inactive and 36.3 µM (active)”; in experiment [9] it was 40.8 µM (active); in [11], 43.4 µM (active); in [12], 844 nM (active) and 5.3 µM (active). The Potency in experiment [13] is 0.391 µM (active); in experiment [20], 54.5 µM (active). For the same compound, the Potency entry in experiment [3], in experiment [4], in experiment [5], in experiment [6], in [7] and in experiment [10] was “inactive” in each case. For the same compound, the Potency entry in experiment [14], in experiment [15] and in experiment [19] was “inactive” each time.
On to `CC1CC(=O)CC(C)(C)C1` (stereo not drawn), for which the Potency result in experiment [1], in experiment [2], in experiment [3], in experiment [4], in experiment [5] and in experiment [6] was “inactive” each time. Also, the Potency result in experiment [7], in experiment [8], in [9], in experiment [10], in experiment [11] and in experiment [12] was “inactive” each time. Also, the Potency entry in experiment [13], in experiment [14], in experiment [15], in [16], in [17] and in experiment [18] was “inactive” throughout. Further, the Potency entry in experiment [19] and in [20] was “inactive” in each case.
For `O=S(=O)(O)c1cccc2c(S(=O)(=O)O)cccc12`, the Potency result in [1], in [2], in experiment [3], in experiment [4], in [5] and in experiment [6] was “inactive” in each case. Also, the Potency entry in experiment [7], in experiment [8], in [9], in [10], in experiment [11] and in [12] was “inactive” in each case. Also, the Potency result in experiment [13], in [14], in experiment [15], in experiment [16], in experiment [17] and in [18] was “inactive” each time. Also, in [20], the Potency result is “inactive”.
